Screens (PubChem BioAssay)
The list is not random: actives were taken first. Their share in the collection is about 15%.
ALOX12 inh – blocks human arachidonate 12S-lipoxygenase. P18054. purified 12hLO, xylenol orange hydroperoxide absorbance. Potency, µM (series often up to 108 µM), for inactives: top-dose activity change, negative = inhibition, usual class: inhibitors. 580,000 tested, 1.1% active. AID 1671190
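Purified human 12hLO at 150 nM in 25 mM Hepes, 0.01% Triton X-100, pH 7.0, preincubated 15 min at room temperature with compound. Reaction started with 40 uM arachidonic acid, 30 min at room temperature. Hydroperoxide measured by Fe-xylenol orange, 573/405 nm absorbance ratio.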
RORg inh – blocks mouse ROR gamma transcriptional activity; P51450; Drosophila S2 Gal4-RORgamma UAS-luciferase reporter, 20 h; Potency, µM (titrated, usually from 53.6 µM), without a hit: at the highest dose activity change, negative = inhibition, actives largely listed as inhibitors; 310,000 tested, 5.4% active; AID 2551; note: nearly all actives have a fitted effect of over 60% in size
Target sequence (P51450 whole entry, looked up, the tested form may be a part): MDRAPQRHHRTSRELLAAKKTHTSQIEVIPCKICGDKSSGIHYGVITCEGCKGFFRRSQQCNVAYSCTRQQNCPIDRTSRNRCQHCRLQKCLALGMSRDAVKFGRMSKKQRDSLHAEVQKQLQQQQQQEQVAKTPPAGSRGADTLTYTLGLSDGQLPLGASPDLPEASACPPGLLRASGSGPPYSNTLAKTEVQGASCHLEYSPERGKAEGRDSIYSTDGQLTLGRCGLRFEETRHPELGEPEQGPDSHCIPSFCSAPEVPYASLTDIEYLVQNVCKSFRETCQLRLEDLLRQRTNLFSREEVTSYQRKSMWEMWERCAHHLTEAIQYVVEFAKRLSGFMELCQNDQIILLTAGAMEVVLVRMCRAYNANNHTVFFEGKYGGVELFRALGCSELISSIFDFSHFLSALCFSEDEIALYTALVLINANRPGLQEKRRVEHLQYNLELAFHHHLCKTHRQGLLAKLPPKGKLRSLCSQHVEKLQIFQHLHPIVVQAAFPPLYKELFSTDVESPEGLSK
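ROR gamma transcriptional activity was tracked as Gal4-UAS luciferase output in stably transfected Drosophila Schneider cells, with compound added 1 hr before 700 uM copper sulfate induction and a 20 hr ambient-temperature incubation.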
Gal4-VP16 FLuc – counter-screen for ROR gamma inhibitors: Gal4-VP16 reporter; Potency, µM (titrated, usually from 53.6 µM), without a hit: at the top dose activity, negative = inhibition, hits mostly inhibitors; Drosophila S2 Gal4-VP16 UAS-luciferase, luminescence, 20 h; 310,000 tested, 3.5% active;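 note: Gal4-VP16 expression switched on by copper sulfate through the metallothionein promoter; nearly all actives have a fitted effect of over 50% in size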
ELG1 DNA repair – inhibitors of ELG1-dependent DNA repair in HEK293T cells | Potency, µM (titrated, usually from 46.1 µM), for inactives: at the top dose activity change, negative = inhibition, most hits filed as inhibitors | 330,000 tested, 2.3% active | HEK293T ELG1-luciferase reporter, luminescence, 16 h; DNA damage induced by 5-fluorouridine; note: nearly all actives have a fitted effect of over 55% in size
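5-Fluorouridine DNA damage + compound/DMSO, 2,000 cells/well, 16 h, 37 °C/5% CO2. ONE-Glo, 30 min RT, luminescence. Readout = decrease in reporter signal.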
DT40 TDP1 no CPT – qHTS for Inhibitors of human tyrosyl-DNA phosphodiesterase 1 (TDP1): qHTS in cells in absence of CPT; DT40 Tdp1-/- hTDP1 cells, no CPT, ATP luminescence, 48 h; Potency, µM (series often up to 46.2 µM), for the others: at the highest dose activity change, negative = growth inhibition, most hits filed as inhibitors; 420,000 tested, 15% active; AID 686978, 2013; note: nearly all actives have a fitted effect of over 55% in size
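DT40 Tdp1-/-;hTDP1 cells, no CPT (DMSO vehicle only), 400 cells/well; compounds pin-transferred; ≥48 hr, 37 °C; CellTiter-Glo 30 min RT dark, luminescence read.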
TDP1 cell CPT – DT40-hTDP1 cell growth loss with CPT; chicken DT40 Tdp1-/-;hTDP1 cells + 20 nM CPT, ATP luminescence, 48 h; Potency, µM (series often up to 46.2 µM), for inactives: at the top dose activity change, negative = growth inhibition, usual class: inhibitors; 420,000 tested, 12% active; AID 686979; note: nearly all actives have a fitted effect of over 55% in size
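Chicken DT40 Tdp1-/- cells complemented with human TDP1, 400 cells/well, exposed to compounds plus 20 nM camptothecin for at least 48 h at 37 C; viability read as ATP content by CellTiter-Glo luminescence.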
An asterisk follows results filed as active; i = inactive; ? = inconclusive; · = no result shown; [ ] = another dose, or the depositor's remark. Calls come from the whole dose curve; as a rule, active = well fitted curve in the direction sought with a large enough effect; inconclusive = small, poorly fitted or top-dose-only effect, or another doubt; inactive = no such curve, though single readings can be large; an effect the other way counts as inactive or inconclusive. % is set by controls: 0 for no effect and ±100 for the full control effect; potency is the fitted concentration of half-maximal effect.

SMILES	ALOX12 inh	RORg inh	Gal4-VP16 FLuc	ELG1 DNA repair	DT40 TDP1 no CPT	TDP1 cell CPT
O=C(NC1CCOCC1)C1=NO[C@@H]2CN(c3ccc(F)c(Cl)c3)C[C@H]12	-7%[176 µM]	·	·	·	·	·
CCc1ccc(OCC(=O)Nc2ccc(-c3nc4ncccc4o3)cc2)cc1	?	·	·	·	-10%	-16%
Cc1cccc(NC(=O)Cn2nc(-c3cccc([N+](=O)[O-])c3)c3ccccc3c2=O)c1	-2%	·	·	·	·	·
COc1ccc(C(=O)/C=C/c2ccc(C#N)cc2)cc1F	45%	·	·	·	·	·
CNc1ncnc2ccc(-c3ccccc3CN(C)C)cc12	?	14%	-2%	·	?	?
CCOC(=O)COc1c(Br)cc(/C=C2\SC(=O)N(CC(=O)N3CCCC3)C2=O)cc1OC	14%	-15%	3%	2%	-23%	-23%
Nc1ncncc1-c1ccc(F)cc1	0%	·	·	·	?	-6%
COc1ccc(N2CCN(C(=O)c3ccc(CS(=O)(=O)c4ccc(OC)cc4)o3)CC2)cc1	-17%	8%	6%	?	-25%	-59%
O=C(Nc1cccc2ncccc12)c1ccc([N+](=O)[O-])o1	18%	?	?	?	16µM*	12µM*
CC(C)C[C@H]1CNC(=S)N1C[C@H]1CCCN1C[C@H](CC(C)C)N1C[C@H](Cc2ccc(O)cc2)N(CCc2ccccc2)C1=S	-86%	·	·	·	18µM*	?
CCCCOC(=O)Nc1ccccc1C(=O)OC	151%	2%	-3%	?	?	?
Cc1ccc2cccc(OCCNC(=O)C3NCCc4[nH]cnc43)c2n1 (centres undefined)	94%	·	·	·	·	·
COc1ccc2nc(C)cc(N3CCC(C(N)=O)CC3)c2c1	-4%	-9%	-5%[10 µM]	0%	-22%	13%
Fc1ccc2[nH]c3c(NCCN4CCOCC4)ncnc3c2c1	·	?	13µM*	?	?	?
Cc1ccc(S(=O)(=O)N(CC(=O)NCCSCc2ccco2)c2cc(C)ccc2C)cc1	40µM*	·	·	·	?	16µM*
Cc1cc2c(=O)n(C)c(SCC(=O)NCC3CCCO3)nc2s1 (centres undefined)	0%	·	·	·	-1%	6%
CCNC(=O)c1ccccc1SCC(=O)Nc1ccc(F)cc1	-9%	?	-4%	?	?	16µM*
CC1=CCC2C(C)(CC[C@H](O)C2(C)C)C1COc1ccc2ccc(=O)oc2c1 (some centres undefined)	7%	·	·	·	·	·
c1ccc(-c2nnc3n2CCN(Cc2ccsc2)C3)cc1	1%[12.5 µM]	·	·	·	·	·
O=C(NCCN1CCC(n2c(=O)[nH]c3ccccc32)CC1)c1cccc(Cl)c1	?	·	·	·	?	16µM*
Cc1cc(C)n(-c2ccc(NC(=O)C3CCCCN3C(=O)c3occc3C)cc2)n1 (centres undefined)	0%	15%	-6%	-7%	-1%	?
O=C(Nc1ccc(Br)cn1)c1cccc(S(=O)(=O)N2CCCC2)c1	1%	·	·	?	?	1%
COc1ccc(S(=O)(=O)Cc2nnnn2-c2ccc(Cl)c(Cl)c2)cc1	-78%	·	·	·	·	·
O=C(C1=C[C@@H](c2csc3ccccc23)C[C@@H](OCc2ccc(CO)cc2)O1)N1CCN(Cc2ccccc2)CC1	·	22%	13%	?	?	?
COc1ccc(Cn2c(CO)cnc2SCc2ccccc2)cc1	0%	·	·	·	?	?
SMILES	ALOX12 inh	RORg inh	Gal4-VP16 FLuc	ELG1 DNA repair	DT40 TDP1 no CPT	TDP1 cell CPT
O=C(Nc1nc(-c2cc(Cl)sc2Cl)cs1)c1ccc(Br)s1	14%	-13%	7%	0%	16µM*	18µM*
Cc1ccccc1N1C(=O)C(Cl)=C(N2CCCCCC2)C1=O	-29%	1%	-7%	-15%	?	29µM*
CCOc1ccc(CC(=O)Nc2c(C(=O)c3ccc(C)cc3)oc3ccccc23)cc1OCC	0%	·	·	·	18µM*	?
CCN1CCN(Cc2ccc(NC(=O)c3ccc(C)c(NC(=O)c4c[nH]c5cc(C(F)(F)F)ccc5c4=O)c3)cc2C(F)(F)F)CC1	?	6.3µM*	11µM*	?	4.1µM*	4.6µM*
Cc1ccccc1-n1c(SCc2ccccn2)nc2n[nH]c(C)c2c1=N	0%	?	?	?	16µM*	21µM*
O=C(CCCC(=O)Nc1ccc(Br)cc1)N/N=C/c1ccccc1	i	?	20%	5%	-28%	-3%
Cc1nn(C)c(C(=O)Nc2c(C)nn(Cc3c(F)c(F)c(F)c(F)c3F)c2C)c1Br	2%	24%	-4%	-4%	3.7µM*	8.2µM*
CCSc1oc(-c2ccco2)nc1S(=O)(=O)c1ccc(C)cc1	?	0%	8%	9%	?	-14%
CSc1nnnn1-c1ccc(Cl)cc1	-1%	16%	9%	?	3%	8%
CC(NC(=O)Nc1cccc([N+](=O)[O-])c1)(C(F)(F)F)C(F)(F)F	-20%	43%	?	-25%	?	3.7µM*
COc1ccc2[nH]c3c(c2c1)CCN1C(=O)N([C@@H](C)C(=O)NCc2ccc(F)cc2)C(=O)[C@]31C	44%	17%	10%	-28%	?	-12%
COc1ccc2nc(-c3ccc4c(c3)OCO4)cc(C(=O)NCCN3CCOCC3)c2c1	40µM*	·	·	·	·	·
COc1cccc(CNCCSc2nnnn2C)c1OCc1ccc(Cl)cc1Cl	?	·	·	·	23µM*	16µM*
CCOc1ccccc1C(=O)Nc1cc(OC)ccc1OC	25%	7%	-2%	?	?	-21%
FC(F)(F)c1ccccc1C1C2=C(Nc3ncnn31)c1ccccc1CCC2 (centres undefined)	·	-151%	4.5µM*	14%	·	·
COc1ccc(-c2cnc3c(NC(C)=O)cc(-c4ccccc4OC)cn23)cc1OC	?	·	·	·	-83%	12µM*
CC1Cc2ccccc2N1C(=S)NC(=O)c1ccco1 (centres undefined)	4%	4.5µM*	4µM*	0%	?	?
CCCCN1CCc2c(c3ccccc3n2Cc2ccccc2)C1	10%	13%	2%	-1%	23µM*	16µM*
O=C(NCc1ccccc1)NCC1(c2ccccc2)CC1	9%	·	·	·	·	·
CC(=O)c1ccc(N2CCN(S(=O)(=O)c3ccc4c5c3CC(=O)N5CC(C)S4)CC2)cc1 (centres undefined)	·	6%	-10%	-20%	21µM*	21µM*
CC(=O)c1c(C)[nH]c(C(=O)Nc2cccc(C#N)c2)c1C	-21%	0%	24%	16%	16µM*	-20%
CCc1cc(C(=O)Nc2c(C)nn(Cc3ccccc3Cl)c2C)no1	-7%	·	·	·	?	?
CCOc1cccc(CNC(=O)[C@H]2CCC[C@H]2NC(=O)c2cnc(C)cn2)c1	59%	·	·	·	·	·
